Molecules are shown by their SMILES. Records with an inconclusive call do not appear. Unmarked numbers belong to inactive results. Active and inactive are the calls of the source. Calls come from the whole dose curve; as a rule, active = well fitted inhibition curve with a large enough effect; inconclusive = small, poorly fitted or top-dose-only effect; inactive = flat fitted curve, though single readings scatter.
% is set by controls: 0 for no effect and ±100 for the full control effect; potency is the fitted concentration of half-maximal effect.

The assay in a line: P-glycoprotein substrates identified in KB-8-5-11 adenocarcinoma cell line, qHTS therapeutic library screen (AID 1346987). Note: nearly all actives have a fitted effect of over 65% in size. The note with it: KB-8-5-11 (P-gp overexpressing) viability, CellTiter-Glo, 72 h; series mostly up to 44.5 µM; activity change, negative = cytotoxicity: at the top concentration. A digest of the protocol: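 Compounds are pinned in dose-response onto KB-8-5-11 cells (500 cells/well, colchicine-free medium) and left 72 h at 37 degree C. CellTiter-Glo luminescence then yields AC50 values.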
Take `Nc1ncnc2c1ncn2[C@@H]1O[C@H](CO)C[C@H]1O`: the Potency was 0.001 µM (active).
`Cc1cc2nc(NCCCO)n(CC(=O)c3cc(C(C)(C)C)c(O)c(C(C)(C)C)c3)c2cc1C`: the Potency was 18.4 µM (active).
Same read-out and setting: next, `CC[C@H](CO)Nc1nc(Nc2cccc(-c3ccccn3)c2)c2ncn(C(C)C)c2n1`: 20.6 µM (active).
The same measure, in the same setting: the figure for `COc1ccc(CNC(=O)Nc2ncc([N+](=O)[O-])s2)cc1` is 23.1 µM (active).
Take `OCC(CO)(CO)NCC(O)Cn1c2ccc(Cl)cc2c2cc(Cl)ccc21` (stereo not drawn): the “activity change, negative = cytotoxicity” value was 0.123%.
As to `C=C(C)C(=O)O[C@H]1[C@H]2C(=C)C(=O)O[C@@H]2C[C@@H](C)/C=C\C(=O)[C@](C)(O)[C@@H]1OC(C)=O`, the Potency is 2.82 µM (active).
The same measure, in the same setting: next, `CC(=O)C1=C(O)C2c3c[nH]c4cccc(c34)CC2C(C)(C)N(C)C1=O` (stereo not drawn): 9.2 µM (active).
`CC(C)N(CCCNC(=O)Nc1ccc(C(C)(C)C)cc1)C[C@H]1O[C@@H](n2cc(Br)c3c(N)ncnc32)[C@H](O)[C@@H]1O`: the “activity change, negative = cytotoxicity” value is -7.85%.
Consider `O=C(c1ccc(F)c(F)c1Nc1ccc(I)cc1F)N1CC(O)(C2CCCCN2)C1` (stereo not drawn), for which the Potency was 18.4 µM (active).
On the same count and under the same terms, the figure for `O=[N+]([O-])c1ccc(-[n+]2nc(-c3ccccc3)nn2-c2ccc(I)cc2)cc1` is 18.4 µM (active).
Same read-out and setting: next, `CN1CCN(C(=O)c2ccc(Nc3nccc(-c4cccs4)n3)cc2Cl)CC1`: 18.4 µM (active); `C=C1[C@@H](C2=CC(=O)OC2)CC[C@@]2(O)[C@@H]1CC1[C@H]2CC[C@@H]2C[C@@H](O[C@H]3O[C@@H](C)[C@@H](O[C@@H]4O[C@H](CO[C@@H]5O[C@H](CO)[C@@H](O)[C@H](O)[C@H]5O)[C@@H](O)[C@H](O)[C@H]4O)[C@H](OC)[C@H]3O)CC[C@]12C` (stereo partly drawn): 3.48 µM (active).
For the compound `C=C(C)[C@@H]1CC[C@]2(C(=O)O)CC[C@]3(C)C(CCC4[C@@]5(C)C[C@@H](O)[C@H](O)C(C)(C)C5CC[C@]43C)C12` (stereo partly drawn), the “activity change, negative = cytotoxicity” value is -15.7% [at 17.3 µM].
Regarding `CCS(=O)(=O)N(Cc1cccnc1)c1cccc(-c2ccc(C#N)cc2)c1`, the Potency was 23.1 µM (active).
For `O=C(NNc1ccccc1)c1ccncc1`, the “activity change, negative = cytotoxicity” value is -9.36%.
For `C=C1[C@@H](C)[C@H]2[C@H](Cc3c[nH]c4ccccc34)NC(=O)[C@]23C(=O)/C=C/C(=O)[C@H](O)/C(C)=C\[C@@H](C)C/C=C/[C@H]3[C@@H]1O`, the “outcome” value is “inactive [at 17.3 µM]”.
For `CC1CCC(n2c3cnccc3c3cnc(Nc4ccc5c(n4)CCN(C(=O)CO)C5)nc32)CC1` (stereo not drawn), the Potency is 5.8 µM (active).
On the same count and under the same terms, next, `C=CC(=O)Nc1cc(Nc2nccc(-c3cn(C)c4ccccc34)n2)c(OC)cc1N(C)CCN(C)C`: 11.6 µM (active).

The values are drawn from PubChem BioAssay (NCATS).
